Bioassay records as filed in PubChem BioAssay.
Only some compounds are listed: those with a hit (about 4.6% of all), similar ones and a draw of the others.
D1 antagonist: Antagonist of Human D 1 Dopamine Receptor: qHTS; 3.2% of 360,000 active; HEK293 TREx D1 cells, calcium flux, dopamine EC80; stronger effect = lower value; D(1A) dopamine receptor (Homo sapiens), P21728; activity change, negative = inhibition, % at 10 µM; in the data active means activity change below about -30%
Target sequence (P21728 whole entry, looked up): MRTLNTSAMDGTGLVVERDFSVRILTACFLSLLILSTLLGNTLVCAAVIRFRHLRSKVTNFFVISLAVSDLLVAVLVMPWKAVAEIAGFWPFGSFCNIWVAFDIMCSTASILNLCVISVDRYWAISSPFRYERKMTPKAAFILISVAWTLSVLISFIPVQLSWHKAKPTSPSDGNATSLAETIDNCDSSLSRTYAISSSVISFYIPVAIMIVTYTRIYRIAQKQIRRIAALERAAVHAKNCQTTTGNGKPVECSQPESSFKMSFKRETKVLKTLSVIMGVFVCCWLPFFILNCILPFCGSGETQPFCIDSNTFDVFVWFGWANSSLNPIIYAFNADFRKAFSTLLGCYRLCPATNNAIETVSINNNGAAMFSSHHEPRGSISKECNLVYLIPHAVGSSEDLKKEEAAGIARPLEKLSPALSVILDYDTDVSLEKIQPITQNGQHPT
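Allosteric or orthosteric antagonism assessed as attenuation of the calcium response to EC80 dopamine, added 180 s after compound, in induced HEK293 Trex D1 cells loaded with no-wash calcium dye.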
D1 ag: Allosteric Agonists of the Human D1 Dopamine Receptor: qHTS. HEK293 T-REx D1 cells, calcium flux, agonist mode. activation, % at 2 µM. 1% of 360,000 active. AID 504660, 2011
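Inducible HEK293 T-REx D1 cells, force-coupled to calcium signalling, were plated at 4000 cells/well with tetracycline and held overnight at 30 C. After no-wash calcium dye loading, compound-evoked calcium rise over 180 s flagged agonists.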
D1 potentiator: Potentiators of Human D1 Dopamine Receptor: qHTS; D(1A) dopamine receptor (Homo sapiens), P21728; HEK293 TREx D1 cells, calcium flux, dopamine EC20 potentiation; potentiation, % at 10 µM; 0.036% of 360,000 active; AID 504651, 2011; in the data active means potentiation above about 30%
TRHR ag: qHTS for Small Molecule Agonists and Allosteric Enhancers of Human TRH Receptor: Primary Screen for Agonists; Thyrotropin-releasing hormone receptor (Homo sapiens), P34981; 0.18% of 360,000 active; TRHR cells, calcium flux fluo-8, FDSS agonist mode; activation, % at 2 µM
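Fluo-8-loaded TRHR cells; 10 s baseline, compound added, kinetic Ca2+ fluorescence read 1/s, agonist mode.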
TRHR enhancer: qHTS for Small Molecule Agonists and Allosteric Enhancers of Human TRH Receptor: Primary Screen for Enhancers; Thyrotropin-releasing hormone receptor (Homo sapiens), P34981; TRHR cells, fluo-8 calcium fluorescence, EC20 TRH enhancement; enhancement, % at 2 µM; 0.66% of 360,000 active; AID 493056, 2011; in the data active means enhancement above about 30%
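TRHR-expressing cells loaded with fluo-8 calcium dye were read kinetically (ex 480/em 530) during compound addition, then stimulated with an EC20 of TRH (10 nM final). Enhancement of the Gq-mediated intracellular calcium response was scored.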
Large screens that a line does not name were inactive. Unless noted, no stated cut-off is given here; in the data, active means activation above about 30%; inactive means the rest.

CC(C)Cc1nnc(NC(=O)CCC(=O)N2CCN(c3ccc([N+](=O)[O-])cc3)CC2)s1	none
O=C(Cn1nnc(-c2ccc(Cl)cc2)n1)NC1CCN(Cc2ccccc2)CC1	D1 antagonist -59, D1 ag 37
COc1ccccc1CC(=O)NCCc1ccccc1	none
CC(=O)NCCC1CCCCN1Cc1nc(Cc2cccc(C(F)(F)F)c2)no1 (stereo unspecified)	D1 antagonist -50.2
CC(=O)N1CCN(C(=S)Nc2ccc(SC(F)F)cc2)CC1	none
CC1C(=O)CCC1(C(=O)O)c1ccccc1 (stereo unspecified)	TRHR enhancer 33
CC(C)CCn1c(N2CCOCC2)nc2c1c(=O)n(CC(N)=O)c(=O)n2C	D1 antagonist -58
C#CCOC(=O)c1csc2nnsc12	none
COc1ccc(C2=NS(=O)(=O)N(C)C(C(=O)N3CCC(C)CC3)=C2)cc1	none
COC(=O)Nc1nnc(/C=C/c2ccccc2)s1	none
CCc1ccc(NC(=O)CNC(=O)Cn2ccc3ccccc3c2=O)cc1	none
Cc1oc(-c2cc(F)cc(F)c2)nc1CN1CCN(C(=O)c2ccco2)CC1	none
Oc1ccc2nnc3c(Br)cnn3c2c1	D1 ag 171, TRHR ag 52
Cc1cc(OCC(=O)NCc2cccnc2)c2c(C)c(Cc3ccccc3)c(=O)oc2c1	none
Cc1ccc(-c2nnn(CC(=O)NC3CCN(Cc4ccccc4)CC3)n2)cc1	D1 ag 31
O=C(c1ccc(CS(=O)Cc2ccccc2Cl)o1)N1CCN(c2ccccn2)CC1 (stereo unspecified)	none
Cc1ccc(-n2nc(C)c3c(C(=O)O)cc(C)nc32)cc1	D1 antagonist -50
O=c1[nH]c(CSc2nc3ccccc3[nH]2)nc2c1cnn2-c1ccccc1	D1 antagonist -37
Clc1ccc(Cn2c(-c3cccnc3Cl)nc3ccccc32)cc1	D1 antagonist -45
COc1cc(CN2CCC(CO)(Cc3cccc(C(F)(F)F)c3)CC2)ccc1F	D1 ag 52
CCOC(=O)Cn1c(=O)n(CC2CCCO2)c2nc(-c3ccc(OC)cc3OC)nc(C(N)=O)c21 (stereo unspecified)	TRHR enhancer 42
O=C(Nc1ccc(Cl)c(Cl)c1)c1cccc(S(=O)(=O)NCc2cccnc2)c1	D1 antagonist -30.8
COc1ccc2cc(C(=O)N/N=C/c3sc4ccccc4c3O)ccc2c1	D1 ag 108, TRHR ag 33
O=c1c2ccccc2[nH]c(=S)n1CCCN1CCN(c2ccccc2F)CC1	D1 antagonist -75
COc1ccc2nc(/N=C\N(C)C)sc2c1	none
O=S(=O)(Cc1ccc(Cl)cc1)N1CCCCCC1	none
CCN(CC)S(=O)(=O)c1cccc(C(=O)N/N=C2\CC(=O)CC(C)(C)C2)c1	none
CCCCc1nc2c(C)c(N)cnc2n1Cc1cccc([N+](=O)[O-])c1	none
Cc1noc(C)c1CSCC(=O)N1CCN(c2ccc(F)cc2)CC1	D1 antagonist -32
CCCCCSc1nnc2c(n1)[nH]c1c(C)cccc12	D1 antagonist -30
O=C(Nc1sc2c(c1C(=O)O)CCCCC2)c1ccccc1F	none
CC1=NN(c2ccccc2)C(=O)C1	none
